The record followed here is the OligoGym collection.
Also: reference of the scale not given here.

The target of the first assay is FZD1. Nature of the assay: pooled miR-30 sensor sort-seq; sequence = guide strand. To be noted: shRNA.
For the sequence TTTCACTAGAGGGTAGAACTGG, the sensor-assay potency score (higher = more potent) was -0.532.

TTTGCTGTTGGTGAGCCTCGTG returned a sensor-assay potency score (higher = more potent) of -0.218.

For TTGCTGGTCCAGAACTCTGGAA, the sensor-assay potency score (higher = more potent) was -1.24.

Take TTGTCATTACACACCACTCGGT: the sensor-assay potency score (higher = more potent) was -0.649.

The next assay addresses FZD4. The assay is described as above. The following applies: shRNA.
Take TATCAGTGAACTCCTTGGCTGA: the sensor-assay potency score (higher = more potent) is -0.901.

TCAGTCTTTCTAACTTGTCTGT gave a sensor-assay potency score (higher = more potent) of -0.388.

As to TTGGTTTCCAACATAGCACAAG, the sensor-assay potency score (higher = more potent) is -0.766.

On to TTTTAGTAGAATTTCCTCCAAA, for which the sensor-assay potency score (higher = more potent) was -0.591.

As for TAACAGGCAATCACACACGTTG, the sensor-assay potency score (higher = more potent) is -0.53.

With TTTGCTATCTGAAAGACCCAGT, the sensor-assay potency score (higher = more potent) came out at 0.327.

Turning to TACAGTACTGAGAACACCCCAA, the sensor-assay potency score (higher = more potent) amounted to 0.428.

In the case of TTGACTGAAAGACACATGCCGC, the sensor-assay potency score (higher = more potent) was -0.778.

In turn, TATTATAGCACATACTGAGAAA had a sensor-assay potency score (higher = more potent) of -1.2.

Sequence TCTTTCTAACTTGTCTGTCTTT came in with a sensor-assay potency score (higher = more potent) of -0.962.

With AACTTGTCTGTCTTTGTCCCAT, the sensor-assay potency score (higher = more potent) came to 0.289.

Another assay addresses FZD5. Described as above. The following applies: shRNA.
TTCCATGTCGATGAGGAAGGTG showed a sensor-assay potency score (higher = more potent) of -0.703.

Sequence TAGGAAGAAGCGCAGGTCCGGC registered a sensor-assay potency score (higher = more potent) of -0.902.

Consider TAGAGCATAGGAAGAAGCGCAG, for which the sensor-assay potency score (higher = more potent) was -0.267.

For TAGCAGGCCACCACAATGCTGG, the sensor-assay potency score (higher = more potent) is -0.787.

TTCTCCAGCTTGTCCGTCTTGG registered a sensor-assay potency score (higher = more potent) of -0.54.

In the case of TACTTGAGCATGAGCACCCAGT, the sensor-assay potency score (higher = more potent) was -0.921.

On to TTGATGACGCTGCGGATGCGGA, for which the sensor-assay potency score (higher = more potent) was -1.12.

As for AGGAGCAGCAGCAACAGCGAGG, the sensor-assay potency score (higher = more potent) was -2.13.

The sequence TCCAGCTTGTCCGTCTTGGTGC registered a sensor-assay potency score (higher = more potent) of -1.11.

The sequence TCCATGTCGATGAGGAAGGTGG had a sensor-assay potency score (higher = more potent) of -1.25.

Consider TAGAGCAGCGTGAAGATGCCGA, for which the sensor-assay potency score (higher = more potent) was determined as 0.0125.

On to TCTCGCGGTAGTGCTGCTCGTA, for which the sensor-assay potency score (higher = more potent) was -1.3.

Another assay addresses FZD8. Described as above. To be noted: shRNA.
In turn, TTCTTGTAGTCCTCTAGGCAGA registered a sensor-assay potency score (higher = more potent) of -1.02.

For TATATCTGTTCTTACAGGGGTA, the sensor-assay potency score (higher = more potent) was -0.151.

With TTTACTTAAGGCATTTGCCTGG, the sensor-assay potency score (higher = more potent) was found to be 0.501.

As to TACTTGAGCATGAAGACGGCGT, the sensor-assay potency score (higher = more potent) was 0.273.

TTGTAGTCCATGCACAGCGTGT showed a sensor-assay potency score (higher = more potent) of -1.01.

TGTAGGTGTAGTTGTAGCCGAT yielded a sensor-assay potency score (higher = more potent) of -0.983.

TTATATCTGTTCTTACAGGGGT yielded a sensor-assay potency score (higher = more potent) of -0.138.

TTGATGACCGAGCGGATGCGGA gave a sensor-assay potency score (higher = more potent) of -1.04.

The sequence TATCATGCTAATAGCAATCAAC yielded a sensor-assay potency score (higher = more potent) of -0.951.

Sequence ATAATTAAGACATTTCTTGTTT registered a sensor-assay potency score (higher = more potent) of 0.00747.

The sequence TAAGACACGGAGCTCGCCGTGC had a sensor-assay potency score (higher = more potent) of -0.78.

In the case of TGTTGCTTGATGACCGAGCGGA, the sensor-assay potency score (higher = more potent) was -0.353.
